High-throughput results: PubChem BioAssay, National Center for Advancing Translational Sciences (NCATS)
ELG1 DNA repair: blocks ELG1-dependent DNA repair in HEK293T cells. HEK293T ELG1-luciferase reporter, luminescence, 16 h; DNA damage induced by 5-fluorouridine. actives 2.3% (n = 330,000). Potency, µM (doses to about 46.1 µM), for the others: at the top dose activity change, negative = inhibition, hits mostly inhibitors; also: % is scaled to controls: 0 for no effect and ±100 for the full control effect; nearly all actives have a fitted effect of over 55% in size
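In this reporter screen, reduction of luminescence relative to DMSO vehicle indicated activity. Compounds and 5-fluorouridine were added together to 2,000 cells per well, incubated for 16 hr at 37 °C, then developed with ONE-Glo.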
KB-V1 MDR tox: KB-V1 MDR subline cytotoxicity | KB-V1 MDR cells viability, CellTiter-Glo, 72 h | actives 3.4% (n = 400,000) | Potency, µM (titrated, usually from 46.1 µM), actives largely listed as cytotoxic; also: % is scaled to controls: 0 for no effect and ±100 for the full control effect; nearly all actives have a fitted effect of over 60% in size
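Cells of the MDR subline KB-V1 are plated, dosed with compound at multiple concentrations, and incubated 72 h at 37 degrees C; CellTiter-Glo is then added and luminescence read after 10 min.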
MCF10A rereplic: DNA re-replication induction in MCF 10a cells; AID 624296; Potency, µM (top dose mostly 46.1 µM), without a hit: top-dose activity, positive = re-replication, hits mostly activators; actives 2.9% (n = 350,000); MCF 10A DNA re-replication, Hoechst nuclear intensity, 48 h; also: % of control where 0% means no effect; nearly all actives have a fitted effect of over 50% in size
SW480 rereplic: induces DNA re-replication in SW480 colon adenocarcinoma cells. SW480 DNA re-replication, Hoechst DNA content imaging, 48 h. Potency, µM (series often up to 46.1 µM), for inactives: top-dose re-replication activation, most hits filed as activators. actives 1.8% (n = 340,000); also: % of control where 0% means no effect; nearly all actives have a fitted effect of over 55% in size
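SW480 cells exposed to compounds for 48 hr at 37 C, 5% CO2, then Hoechst-stained 40 min. Nuclear DNA content imaged by fluorescence scanning (405 nm excitation, 500-530 nm emission); re-replication scored as increased high-intensity nuclei.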
KB-3-1 cytotox: kills parental KB-3-1 adenocarcinoma cells | KB-3-1 viability, CellTiter-Glo ATP luminescence, 72 h | Potency, µM (top dose mostly 46.1 µM), actives largely listed as cytotoxic | actives 1.4% (n = 400,000); also: % is scaled to controls: 0 for no effect and ±100 for the full control effect; nearly all actives have a fitted effect of over 60% in size
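Luminescent ATP read-out (CellTiter-Glo) measures survival of drug-naive KB-3-1 cells after 72 h compound exposure at 37 °C. Titration series was screened from lowest to highest concentration, with DMSO vehicle plates as background controls.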
* = called active by the depositor; i = inactive; ? = inconclusive; / = no result shown; [ ] = dose if it differs, or a comment. Rows were chosen to be rich in hits. Some 8.1% of all compounds tested hit in one or more screens of this group. Calls follow the shape of the dose curve; as a rule, active = well fitted curve in the direction sought with a large enough effect; inconclusive = small, poorly fitted or top-dose-only effect, or another doubt; inactive = no such curve, though single readings can be large; an effect the other way counts as inactive or inconclusive. Potency is read from the fitted curve at half-maximal effect.

SMILES | ELG1 DNA repair | KB-V1 MDR tox | MCF10A rereplic | SW480 rereplic | KB-3-1 cytotox
CCCn1c(NCc2ccccc2NS(=O)(=O)c2ccc(C)cc2)nc2ccccc21 | ? | 16.4µM* | 10.3µM* | ? | ?
CC1(C)C=Cc2c(ccc3c2OC[C@H](c2ccc(O)cc2O)C3)O1 | ? | i | ? | -62.7% | i
CCn1cc(C(=O)NCCCN(C)c2ccccc2)c(=O)c2cc(S(=O)(=O)N(C)C)ccc21 | ? | i | 0.6% | 9.5% | i
CC(=O)c1ccc(N2CCN(C(=O)CCCCn3c(=O)[nH]c4ccsc4c3=O)CC2)cc1 | / | i | / | / | i
CCOC(=O)c1c(C)nc2sc(C(=O)Nc3ccc(C(C)=O)cc3)c(N)c2c1-c1ccc(OC)cc1 | -20.9% | ? | 26.0% | 2.31µM* | ?
C=CCNC1=C(Cl)C(=O)c2ccccc2C1=O | 10.4% | ? | ? | ? | ?
CNC(=O)C[C@@H]1CC[C@@H]2[C@H](COC[C@H](O)CN2S(=O)(=O)c2ccccc2Cl)O1 | / | i | / | / | i
Cc1cccc(N2CCN(C(=O)c3ccc4nc(-c5ccco5)c(-c5ccco5)nc4c3)CC2C)c1 (stereo not drawn) | ? | i | 11.6µM* | ? | ?
Cc1cc(NS(=O)(=O)c2ccccc2)c(C)c(Cl)c1O | ? | 20.6µM* | -0.9% | 2.6% | ?
Cc1cc(C(=O)N2CCC2(C)C(=O)NCc2cccc3ccccc23)nn1C (stereo not drawn) | / | ? | / | / | i
Oc1cccc(/C=N/Nc2cc(N3CCOCC3)nc(N3CCOCC3)n2)c1 | ? | ? | ? | 5.8µM* | i
CC1CC(C)CN(C(=O)CSc2ncnc3sccc23)C1 (stereo not drawn) | 5.3% | 20.6µM* | 11.7% | -4.8% | i
O=C(O)c1cnn(-c2nc(-c3ccc(Cl)cc3)cs2)c1C(F)(F)F | ? | i | 9.4% | -3.9% | i
Cc1cccn2c(=O)c3cc(C(=O)NCCN4CCOCC4)c(=N)n(CCCN4CCOCC4)c3nc12 | -6.4% | i | ? | 1.16µM* | i
COc1ccc(/C=C/c2ccc3ccccc3[n+]2C)c(OC)c1OC | / | i | / | / | ?
CCc1ccc(/C(C)=N\Nc2ccc([N+](=O)[O-])cc2)cc1 | ? | i | 9.2µM* | 14.6µM* | i
CCCCn1nc(C(=O)NCC(c2cccs2)N2CCOCC2)c2ccccc2c1=O (stereo not drawn) | 18.3µM* | ? | 6.6% | -36.1% | ?
Cc1ccc(NNC(=O)Nc2ccc(Cl)cc2)nn1 | 6.3% | i | 3.2% | -2.1% | i
C[C@@H](C[C@@H](O)[C@H](O)C(C)(C)O)[C@@H]1CC[C@]2(C)C3=CC[C@H]4C(C)(C)C(=O)CC[C@]4(C)[C@H]3CC[C@@]12C | -23.1% | ? | ? | 2.1% | ?
O=C(Oc1ccc(Cl)cc1)c1cc(-c2ccc3c(c2)OCCO3)on1 | / | i | / | / | i
CN(C(=O)c1cccc(NC(=O)Cc2ccc(NC(=O)C3CCCN(C(=O)CCc4ccccc4)C3)cc2)c1)C1CCCC1 (stereo not drawn) | / | i | ? | 2.6% | 6.51µM*
Cc1ccc2cc(C#N)c(NCCNC(=O)C3CC3)nc2c1C | 20.6µM* | 3.66µM* | ? | ? | ?
CCc1nc(SCc2nnc(-c3ccc(C)cc3)o2)c2c(C)c(C)sc2n1 | / | i | 1.4% | -15.4% | i
COc1cc(C=C2C(=O)c3ccccc3C2=O)cc(OC)c1OC | 9.5% | i | -0.4% | 0.6% | i
COc1ccc(/C=C(/C(=O)c2cccs2)N2C=CC=CC2=C(C#N)C#N)cc1 | ? | i | ? | ? | i
SMILES | ELG1 DNA repair | KB-V1 MDR tox | MCF10A rereplic | SW480 rereplic | KB-3-1 cytotox
Clc1ncccc1-c1nc2ccccc2s1 | ? | ? | -3.2% | 1.8% | i
Cc1ccc(CN2C(=O)COc3cc(NS(C)(=O)=O)ccc32)cc1 | / | i | 7.0% | -0.7% | i
CCOc1ccc(/C=N/NC(=O)c2c(C)n(C)c3ccc(OC)cc23)cc1 | ? | 13µM* | 11.6µM* | ? | 8.2µM*
COc1ccc(S(=O)(=O)N2CCOCC2)cc1NC(=O)CSc1nnc(N)s1 | -4.0% | i | 0.5% | -3.3% | i
CC(=NN=C(C)c1ccc(O)cc1)c1ccc(O)cc1 | / | i | 13.9% | -9.7% | ?
CC(=O)c1c(C)[nH]c(C(=O)CSc2nc3ccc(C)cc3[nH]2)c1C | 11.6µM* | ? | ? | 0.1% | i
O=C(Nc1ccc(Oc2c(F)c(F)c(F)c(F)c2F)cc1)OC1CCN2Cc3ccccc3N=C12 (stereo not drawn) | ? | ? | 13µM* | 13µM* | 8.2µM*
O=C1CCCCC1(CCc1ccncc1)CCc1ccncc1 | / | ? | ? | 2.9% | i
COc1ccc(S(=O)(=O)N2CCN(c3nc(-c4cccs4)nc4ccccc34)CC2)cc1OC | / | i | / | / | ?
COc1ccc(C)cc1NC(=O)CNC(c1ccccc1)c1ccc(C)cc1 (stereo not drawn) | 6.51µM* | i | ? | 2.59µM* | 4.61µM*
O=C(OCCN1C(=O)c2cccc3c(N4CCOCC4)ccc(c23)C1=O)c1ccc(Cl)cc1Cl | ? | ? | ? | 5.8µM* | ?
CC(=O)N1C(=O)N(C(C)=O)C2C1N(C)C(=O)N2C(C)=O (stereo not drawn) | 14.3% | i | 5.5% | 18.7% | i
Cc1[nH]c2ccccc2c1C(=O)COC(=O)c1c(-c2c(F)cccc2Cl)noc1C | ? | 16.4µM* | ? | 10.1% | ?
Cc1cc2ncn(-c3ncnc4sc5c(c34)CCC(C)C5)c2cc1C (stereo not drawn) | -7.4% | 13µM* | ? | 0.1% | i
CCn1c(CSc2nc(C)cc(C)n2)nnc1SCC(=O)Nc1cccc2ccccc12 | -13.0% | i | -4.7% | 1.9% | i
COc1ccc2[nH]c3c(c2c1)[C@@H]1CCN2C(=O)CCC[C@H](C3)[C@H]12 | -2.3% | i | 0.0% | 1.2% | i
C[C@H]1O[C@@H](O[C@H]2[C@@H](O)C[C@H](O[C@H]3[C@@H](O)C[C@H](O[C@H]4CC[C@@]5(C)[C@H](CC[C@@H]6[C@@H]5C[C@@H](O)[C@]5(C)[C@@H](C7=CC(=O)OC7)CC[C@]65O)C4)O[C@@H]3C)O[C@@H]2C)C[C@H](O)[C@@H]1O | 0.164µM* | 0.411µM* | ? | 0.411µM* | 0.184µM*
COc1cc(C(=O)N/N=C(\C)c2ccc3c(c2)OCO3)cc(OC)c1OC | -22.1% | 5.17µM* | 4.11µM* | 2.59µM* | 4.61µM*
